An excerpt weighted towards active compounds, which were near 3.3% of everything screened.
TPT1 inh: blocks Candida albicans tRNA 2'-phosphotransferase; recombinant caTPT1, FP RNA substrate dephosphorylation; inhibition, % at 5 µM; 0.81% of 300,000 active;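 active = inhibition above the mean of all tested compounds plus 3 SD, set per screening campaign, cut at about 24% in these data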;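 note: plate controls were DMSO alone for no effect and ferristatin control at 100 nM for full effect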
HNF4A DNA FP: change in binding of human HNF4 alpha to DNA. activity change, % at 10 µM. 0.3% of 360,000 active. AID 1224865. HNF4a-FITC DNA binding, fluorescence polarization, 1 h; in the data active = activity change above about 30%, passing the limit was not always enough
Rpn11 inh: blocks the human proteasome subunit Rpn11. O00487. AID 588493. inhibition, % at 20 µM. 0.59% of 360,000 active. human 26S proteasome, Ub4-pepOG fluorescence polarization; 20S core pre-blocked with epoxomicin;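 active = inhibition at 20 µM, scaled to each plate's controls, above about 33%, limit read from the data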
Target sequence (O00487 whole entry, looked up): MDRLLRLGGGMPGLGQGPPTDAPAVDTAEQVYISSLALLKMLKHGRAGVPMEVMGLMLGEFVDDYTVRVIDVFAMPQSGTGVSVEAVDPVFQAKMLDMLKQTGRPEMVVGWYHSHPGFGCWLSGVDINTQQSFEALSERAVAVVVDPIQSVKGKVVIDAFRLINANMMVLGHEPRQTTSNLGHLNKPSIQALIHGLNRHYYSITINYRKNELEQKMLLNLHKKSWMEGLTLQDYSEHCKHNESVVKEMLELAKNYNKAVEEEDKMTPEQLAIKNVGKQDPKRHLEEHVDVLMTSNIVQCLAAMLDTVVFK
Fh CTSL1 inh: cathepsin L1 inhibition, PFM18AAP counter-screen; recombinant F. hepatica cathepsin L1, Z-Leu-Arg-MCA fluorescence; inhibition, % at 5.96 µM; 0.49% of 300,000 active;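 active = inhibition above the mean of all tested compounds plus 3 SD, set per screening campaign, cut at about 17% in these data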;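 note: 0% = plate median of test compound wells and 100% = 1 µM Z-Phe-Ala-diazomethylketone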
PHOSPHO1 block: PHOSPHO1 (human) inhibition; Q8TCT1; recombinant PHOSPHO1, absorbance phosphatase assay; inhibition, % at 13.3 µM; 1.1% of 290,000 active; in the data active = inhibition above about 60%
Target sequence (Q8TCT1 whole entry, looked up): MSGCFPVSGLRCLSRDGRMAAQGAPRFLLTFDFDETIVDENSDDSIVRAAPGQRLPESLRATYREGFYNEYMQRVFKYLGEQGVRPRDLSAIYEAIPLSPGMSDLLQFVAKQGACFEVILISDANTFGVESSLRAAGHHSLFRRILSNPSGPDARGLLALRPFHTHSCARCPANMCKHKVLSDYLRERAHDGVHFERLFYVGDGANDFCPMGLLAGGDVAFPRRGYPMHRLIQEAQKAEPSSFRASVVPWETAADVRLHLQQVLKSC
NRP1-CendR mod: NRP-1/CendR interaction modulation; inhibition, % at 25 µM; O14786; 0.85% of 360,000 active; FAM-RPARPAR peptide binding to NRP-1, fluorescence polarization;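 active = inhibition or corrected inhibition above about 18%, plus a signal ratio from 0.5 to 1.5, limit read from the data, passing the limit was not always enough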
Active calls of the source: *; / = not tested or not shown.

SMILES	TPT1 inh	HNF4A DNA FP	Rpn11 inh	Fh CTSL1 inh	PHOSPHO1 block	NRP1-CendR mod
O=C(N/C(=C/c1cccs1)C(=O)N1CCOCC1)c1cccs1	3	0	9	0	60*	2
Cc1nnc(C)n1/N=C/c1c(O)ccc2ccccc12	3	0	-10	6	37	-3
O=C(Nc1cccc(Cl)c1)c1ccc(S(=O)(=O)NCC2CCCO2)cc1 (centres undefined)	-3	-2	0	-1	31	4
Cc1ccc(C(=O)NCC(=O)OCC(=O)c2ccc3c(c2)NC(=O)CO3)cc1	-3	3	0	-23	32	31*
CCCCNC(=O)C1(C)CCCCN1C(=O)c1csnn1 (centres undefined)	/	0	-12	/	/	-6
CSc1ccc(/C=N/S(=O)(=O)c2ccccc2)cc1	-3	0	-2	3	22	-5
CC(C)CC(COCc1ccc([N+](=O)[O-])cc1)N1CCN(C(=O)c2ccc(C(F)(F)F)cc2)CCC1=O (centres undefined)	1	2	0	2	-6	23*
O=C(O)c1ccccc1C(=O)Nc1n[nH]c(=S)s1	-2	1	2	-1	99*	-11
COC(=O)c1c(NS(=O)(=O)c2ccc3ccccc3c2)sc2c1CCCC2	-1	-1	4	-2	71*	-10
COCCn1c(SCc2ccc(C)cc2)nc2c1c(=O)[nH]c(=O)n2C	2	2	0	2	/	-5
CCCCCn1c(NC(=O)c2ccco2)c(S(=O)(=O)c2ccc(C)cc2)c2nc3ccccc3nc21	5	3	19	9	38	-16
Cn1c(COc2ccc(Cl)cc2)nnc1SCc1ncc(-c2ccccc2)o1	-1	3	-23	-2	80*	1
CCOC(=O)c1cnc(SCC(=O)Nc2cc(OC)cc(OC)c2)nc1N	-1	-5	7	-2	0	-9
COC(=O)CCCC1=CC2=C(c3ccccc3)C(=O)C(C)(OC(=O)C3CCCC3)C(=O)C2=CN1CC(C)C (centres undefined)	-2	-10	-8	15	35	28*
COc1cccc(NC(=O)C2CC(=O)N=C(N)S2)c1 (centres undefined)	-10	-3	-6	-1	-1	3
Cn1c(Cn2nnc3ccccc32)nnc1SCC(=O)N1c2ccccc2Sc2ccccc21	1	-2	-3	17*	30	0
O=S(=O)(CC(O)COc1ccccc1Cl)c1ccccc1 (centres undefined)	1	-1	-4	-1	66*	-4
Cc1cccnc1C(NC(=O)C1CCN(CCCc2ccccc2)CC1)c1ccc(Cl)cc1 (centres undefined)	/	-1	-3	/	/	18
CCOc1ccc(Nc2nc(Cc3nnc(SCC(=O)NCC4CCCO4)n3C)cs2)cc1 (centres undefined)	5	1	8	1	62*	-1
COc1cc(C(=O)OCC(=O)c2ccccc2)cc2c1OCCO2	/	-4	0	/	/	-8
COc1ccccc1C(=O)CSc1n[nH]c(N)n1	-5	0	-10	-2	80*	0
CCOC(=O)c1c(N)sc(=S)c2c1CCC2	-6	-5	-20	6	60*	19
COc1ccc(S(=O)(=O)Nc2cc(Sc3ncn[nH]3)c(O)c3ccccc23)cc1	/	/	/	/	98*	/
COc1ccc(CNC(=O)C2(C)Cc3c(-c4ccc5c(c4)OCO5)ccnc3O2)cc1OC (centres undefined)	/	-2	-8	/	/	11
CCC1=C(OC(=O)N(CC)CC)N2C(=O)OC(=NCC(=O)OC)[C@]2(C)[C@H]2C1=CC[C@H]1C(=O)N(CC)C(=O)[C@H]12	-5	-3	-4	1	18	35*
SMILES	TPT1 inh	HNF4A DNA FP	Rpn11 inh	Fh CTSL1 inh	PHOSPHO1 block	NRP1-CendR mod
CC(=O)c1cn(CC(=O)NCc2ccco2)c2ccccc12	-2	2	4	2	33	4
CC1CC1C(=O)Nc1nc(-c2ccccn2)cs1 (centres undefined)	-1	0	3	-1	78*	10
Cc1ccc(NC(=O)C2=CC(c3ccc(C)cc3)=NS(=O)(=O)N2C)cc1	-1	-1	2	1	18	21*
CCOC(=O)Cc1nnc(NC(=O)CSc2nc3ccccc3[nH]2)s1	-4	3	2	3	4	-8
CCc1cc(C(=O)OC)c(NC(=O)CC2Nc3cc(C)c(C)cc3NC2=O)s1 (centres undefined)	14	61*	/	-4	-5	-41
COc1ccc(OC)c(C2=NOC(C(=O)NCc3ccco3)C2)c1 (centres undefined)	1	-1	-7	4	31	-2
COc1cccc(NC(=S)NNC(=O)Cn2nc([N+](=O)[O-])cc2C)c1	1	-2	-2	-2	30	30*
CCCSc1ccc([C@H]2N[C@@](C)(C(=O)OC)[C@H]3C(=O)N(C)C(=O)[C@@H]23)cc1OC	-2	2	-4	-7	/	28*
O=C(Cn1c(=O)oc2cc(S(=O)(=O)N3CCCCCC3)ccc21)NC1CCCCCCC1	-2	5	1	17*	5	-4
Cc1ccc(NC(=S)N2CCC(c3ccc(C)cc3)C2)cc1 (centres undefined)	-4	1	-8	54*	45	-11
CCn1c(SCC(=O)Nc2nccs2)nnc1-c1ccc(C)cc1	1	1	/	-1	7	-4
O=C(O)c1cc(-c2ccccc2)nc2nc(N3CCCCC3)sc12	-3	/	/	1	-22	/
CCCCC/C(=N\NC(=O)Nc1ccccc1)c1ccccc1	1	-2	-7	25*	-3	-5
Clc1ccc(/C=N/c2c(-c3ccco3)nc3ccccn23)cc1	-6	-4	-39	5	9	36*
Cc1ccc(NC2=CC(=O)C(=O)c3ccccc32)cc1	-6	0	3	15	-4	3
COc1cccc(-c2nnc3sc(-c4ccco4)nn23)c1	2	0	3	1	74*	-13
CS/C(=N\S(=O)(=O)c1ccccc1)c1ccccc1	-3	6	-2	0	-5	0
CCOc1cc(N2CCOCC2)c(OCC)cc1NC(=O)COC(=O)c1cc2ccccc2cc1O	-1	-2	2	58*	-10	-2
CC1CCCCC1NC(=O)COC(=O)CNC(=O)c1cccc(F)c1 (centres undefined)	1	4	-5	22*	-35	13
O=C(c1ccccc1-c1ccccc1)N1CCCCC1	-2	2	-4	-1	1	23*
CC(C)CNC(=S)NNC(=O)CC(C)O (centres undefined)	1	3	-1	-5	61*	2
CC1CCC(N(C)C(=O)CN2C(=O)NC(c3ccccc3)(c3ccccc3)C2=O)CC1 (centres undefined)	/	-5	7	/	/	6
